Some structures have more than one record in an assay (separate samples or runs), and their calls can disagree. Active and inactive are the calls of the source. The calls were made as follows: active = hit-call score of the fitted dose curve at least 0.9, where 1 is the maximum; inactive = score below 0.9.
What was measured:
[1] = read-out: Interleukin-8 (IL8), CXCL8 (gene 3576); assay: BSK_IMphg_IL8: BioMAP Diversity Plus: IMphg Assay for Interleukin-8 (IL8) Biomarker Activity (AID 2284277); settings: primary human endothelial cells with macrophages
Procedure, shortened: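 IL-8 levels were measured by ELISA 24 h after dosing in primary human venular endothelial cell–macrophage cultures, referenced to DMSO; parallel SRB staining monitored overt cytotoxicity.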

[2] = read-out: Intercellular Adhesion Molecule 1 (ICAM1), ICAM1 (gene 3383); assay: BSK_BE3C_ICAM1: BioMAP Diversity Plus: BE3C Assay for Intercellular Adhesion Molecule 1 (ICAM1) Biomarker Activity (AID 2284278); settings: primary human bronchial epithelial cells;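 also: cell-surface ICAM-1 protein level quantified by ELISA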
Procedure, shortened: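 Here, ICAM-1 levels on confluent human bronchial epithelial primary cells are read by ELISA at 24 h after chemical dosing. Parallel SRB staining (0.1% after 10% TCA fixation, 560 nm) checks cytotoxicity.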

[3] = read-out: Interferon-inducible T-cell alpha chemoattractant (ITAC), CXCL11 (gene 6373); assay: BSK_BE3C_ITAC: BioMAP Diversity Plus: BE3C Assay for Interferon-inducible T-cell alpha chemoattractant (ITAC) Biomarker Activity (AID 2284279); settings: primary human bronchial epithelial cells
Procedure, shortened: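 Steps: dose human bronchial epithelial cells with chemical; incubate 24 h; measure I-TAC by ELISA; fit endpoint in positive direction against DMSO control. Cytotoxicity was checked in parallel cultures by SRB staining at harvest.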

[4] = read-out: Interleukin-8 (IL8), CXCL8 (gene 3576); assay: BSK_BE3C_IL8: BioMAP Diversity Plus: BE3C Assay for Interleukin-8 (IL8) Biomarker Activity (AID 2284280); settings: primary human bronchial epithelial cells
Procedure, shortened: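 Primary human bronchial epithelial cells (BE3C system) were exposed to test chemical for 24 h, and IL-8 levels were then measured by ELISA. Activity was fitted in the positive (gain-of-signal) direction against a DMSO negative-control baseline.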

[5] = read-out: Epidermal growth factor receptor (EGFR), EGFR (gene 1956); assay: BSK_BE3C_EGFR: BioMAP Diversity Plus: BE3C Assay for Epidermal growth factor receptor (EGFR) Biomarker Activity (AID 2284281); settings: primary human bronchial epithelial cells
Procedure, shortened: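 Human primary bronchial epithelial cells were exposed to compound for 24 h, and cell-surface EGFR was then quantified by ELISA. Activity was fitted in the positive direction against the DMSO vehicle baseline.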

KRT18 (gene 3875) = assay: BSK_BE3C_Keratin818: BioMAP Diversity Plus: BE3C Assay for Keratin 818 Biomarker Activity (AID 2284282); settings: primary human bronchial epithelial cells
Procedure, shortened: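 Keratin 8/18 levels, detected by ELISA, served as the endpoint after 24 h chemical exposure of primary human bronchial epithelial cells. Gain of signal relative to DMSO negative control defined activity.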

[6] = read-out: Matrix Metallopeptidase 9 (MMP9), MMP9 (gene 4318); assay: BSK_BE3C_MMP9: BioMAP Diversity Plus: BE3C Assay for Matrix Metallopeptidase 9 (MMP9) Biomarker Activity (AID 2284283); settings: primary human bronchial epithelial cells
Procedure, shortened: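 MMP9 is measured by ELISA after a 24 h compound exposure of primary human bronchial epithelial cultures. Parallel SRB staining gives overt cytotoxicity. Values fitted in the positive direction against DMSO.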

[7] = read-out: Plasminogen activator inhibitor-1 (PAI1), SERPINE1 (gene 5054); assay: BSK_CASM3C_PAI1: BioMAP Diversity Plus: CASM3C Assay for Plasminogen activator inhibitor-1 (PAI1) Biomarker Activity (AID 2284284); settings: primary human coronary artery smooth muscle cells;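 also: PAI-1 protein level measured by ELISA 24 h after dosing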
[8] = read-out: Monocyte Chemoattractant Protein-1 (MCP1), CCL2 (gene 6347); assay: BSK_hDFCGF_MCP1: BioMAP Diversity Plus: hDFCGF Assay for Monocyte Chemoattractant Protein-1 (MCP1) Biomarker Activity (AID 2284285); settings: primary human foreskin fibroblasts
Procedure, shortened: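 MCP-1 ELISA readout was taken 24 hours after dosing primary human dermal fibroblasts in the hDFCGF system, with DMSO as baseline. Parallel sulforhodamine B staining of total protein tracked overt cytotoxicity.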

[9] = read-out: Vascular cell adhesion molecule 1 (VCAM1), VCAM1 (gene 7412); assay: BSK_IMphg_VCAM1: BioMAP Diversity Plus: IMphg Assay for Vascular cell adhesion molecule 1 (VCAM1) Biomarker Activity (AID 2284286); settings: primary human endothelial cells with macrophages
Method: BSK_IMphg is a cell-based, multiplexed-readout assay that uses venular endothelial cells and macrophages, a human vascular primary cell, with measurements taken at 24 hours after chemical dosing in a microplate: 96-well plate.BSK_IMphg_VCAM1 is an assay component measured in the BSK_IMphg assay. It measures VCAM-1 antibody related to regulation of gene expression using ELISA technology.Data from the assay component BSK_IMphg_VCAM1 was analyzed at the endpoint, BSK_IMphg_VCAM1, in the positive analysis fitting direction relative to DMSO as the negative control and baseline of activity. Using a type of binding reporter, gain or loss-of-signal activity can be used to understand protein changes. […]
The levels of cell surface (or secreted, indicated by the prefix "s") biomarker endpoints were measured by ELISA. Overt cytotoxicity to cells in confluent adherent cultures (all systems other than the BT system) was assessed by measuring total protein levels using sulforhodamine B (SRB) staining in parallel cultures at the time of biomarker measurements, indicated as SRB endpoints. For proliferation assays for adherent cell types, individual cell types are cultured at sub-confluence and relative cell numbers quantified by SRB staining at time points optimized for each system (48 h: 3C and CASM3C systems; 72 h: BT and HDF3CGF systems; 96 h: SAg system). […] Plates were read after 6 h.

Measured: AC50

Cn1cnc([N+](=O)[O-])c1Sc1ncnc2nc[nH]c12
inactive: [1] | [2] | [3] | [4] | [5] | KRT18 (gene 3875) | [6] | [7] | [8] | [9]
active: [9] 9.14 µM
